Laboratory results: PubChem BioAssay (NCATS)
Several values for one entry are separate records, joined by “and”; a condition that tells them apart may be missing. Equal entries are not always repeated. Inconclusive results are not listed. Activity calls are given as the source filed them. Unless noted, calls come from the whole dose curve; as a rule, active = well fitted curve in the direction sought with a large enough effect; inconclusive = small, poorly fitted or top-dose-only effect, or another doubt; inactive = no such curve, though single readings can be large; an effect the other way counts as inactive or inconclusive.

What was measured:
[1] = qHTS Assay for Identifying Gametocytocidal Compounds (AID 743244);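 note: % is set by controls: 0 for no effect and ±100 for the full control effect; actives lower the fluorescent signal which means gametocytes are killed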; settings: P. falciparum 3D7 stage III-V gametocytes, alamarBlue, 72 h; max response: stronger effect = lower value
Method in brief: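 In this qHTS viability screen, late-stage 3D7 gametocytes are incubated with compound for 72 h, then with alamarBlue for 24 h; reduced resorufin fluorescence marks killing.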

[2] = P-glycoprotein substrates identified in KB-8-5-11 adenocarcinoma cell line, qHTS therapeutic library screen (AID 1346987); note: % is set by controls: 0 for no effect and ±100 for the full control effect; nearly all actives have a fitted effect of over 65% in size
Method in brief: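 KB-8-5-11, a colchicine-selected P-gp-overexpressing KB-3-1 subline, was grown without colchicine for the assay. Cells were seeded at 500 cells/well, dosed in concentration-response and incubated 72 h at 37 degree C, 5% CO2. Viability was read by CellTiter-Glo luminescence.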

[3] = target: T1, Hexokinase-4 (Homo sapiens) + Glucokinase regulatory protein (Homo sapiens) (UniProt P35557+Q14397); test: qHTS assay for inhibitors of recombinant human GCK-GKRP interaction: Diaphorase-coupled assay (AID 743205)
T1 sequence (P35557 whole entry, looked up): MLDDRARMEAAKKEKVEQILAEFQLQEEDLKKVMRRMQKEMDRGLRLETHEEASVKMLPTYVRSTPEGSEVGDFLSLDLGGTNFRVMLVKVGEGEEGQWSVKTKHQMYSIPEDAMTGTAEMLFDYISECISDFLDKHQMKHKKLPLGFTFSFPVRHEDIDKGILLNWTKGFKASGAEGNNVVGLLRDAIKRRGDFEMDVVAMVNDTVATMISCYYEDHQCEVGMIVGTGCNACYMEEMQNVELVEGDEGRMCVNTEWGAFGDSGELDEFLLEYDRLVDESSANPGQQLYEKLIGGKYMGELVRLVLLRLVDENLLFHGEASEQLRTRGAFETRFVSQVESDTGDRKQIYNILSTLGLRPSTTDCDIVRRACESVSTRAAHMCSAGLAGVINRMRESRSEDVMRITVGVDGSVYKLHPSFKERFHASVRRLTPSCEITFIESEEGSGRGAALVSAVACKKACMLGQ
T1 sequence (Q14397 whole entry, looked up): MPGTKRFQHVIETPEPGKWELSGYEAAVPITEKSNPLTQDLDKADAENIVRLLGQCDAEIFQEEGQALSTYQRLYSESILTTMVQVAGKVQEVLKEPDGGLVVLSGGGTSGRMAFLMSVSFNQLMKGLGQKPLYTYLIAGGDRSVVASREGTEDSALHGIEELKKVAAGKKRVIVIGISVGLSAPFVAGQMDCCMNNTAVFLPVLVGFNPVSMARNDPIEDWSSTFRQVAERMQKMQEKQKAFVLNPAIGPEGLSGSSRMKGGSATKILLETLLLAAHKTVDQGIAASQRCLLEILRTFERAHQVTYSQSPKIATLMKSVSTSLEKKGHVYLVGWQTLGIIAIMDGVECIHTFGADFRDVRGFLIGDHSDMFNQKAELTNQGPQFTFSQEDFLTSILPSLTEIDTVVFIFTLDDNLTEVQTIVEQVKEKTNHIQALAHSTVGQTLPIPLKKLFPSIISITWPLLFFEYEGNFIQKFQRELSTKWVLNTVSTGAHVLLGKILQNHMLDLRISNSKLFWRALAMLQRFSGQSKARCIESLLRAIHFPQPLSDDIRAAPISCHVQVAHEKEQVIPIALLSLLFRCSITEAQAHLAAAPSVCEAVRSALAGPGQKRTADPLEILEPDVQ
Method in brief: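 GST-GCK (10 nM) with FLAG-GKRP (10 nM), 5 mM glucose and 0.4 mM ATP in pH 7.6 Hepes; compounds preincubated 20 min with substrate. G6PDH/diaphorase coupling converts resazurin to resorufin, read kinetically (ex 525/em 590 nm) for 30 min.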

[4] = target: T1, Hexokinase-4 (Homo sapiens) + Glucokinase regulatory protein (Homo sapiens); test: qHTS assay for inhibitors of recombinant human GCK-GKRP interaction: ADP-Glo assay (AID 743206);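 note: plate controls were DMSO plus enzyme for no effect and no enzyme for full effect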
Method in brief: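 GST-GCK and FLAG-GKRP (15 nM each in the dispensed mix, with 2 uM S6P) react with 0.4 mM ATP and 5 mM glucose (final) in Hepes pH 7.6 for 60 min at room temperature. ADP is measured by ADP-Glo luminescence.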

[5] = target: T1, Hexokinase-4 (Homo sapiens) + Glucokinase regulatory protein (Homo sapiens); test: qHTS assay for inhibitors of recombinant human GCK-GKRP interaction: HTRF assay (AID 743207);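 note: 0% = DMSO with GCK present and -100% = DMSO wells lacking GCK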
Method in brief: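 GST-GCK and FLAG-GKRP (5 nM each) were combined with 2 uM S6P in pH 7.1 Hepes/MgCl2/KCl/DTT buffer, then compound and anti-FLAG XL665/anti-GST K antibodies were added. After 60 min at room temperature, HTRF 665/615 nm emission was read.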

[6] = target: Atrial natriuretic peptide receptor 1 (Homo sapiens) (UniProt P16066); test: Natriuretic polypeptide receptor (hNpr1) antagonism - Pilot screen (AID 1347049; calls by dose curve;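 note: agonist-evoked cGMP luminescence read 20 min after hNppA addition; % is set by controls: 0 for no effect and ±100 for the full control effect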)
Sequence of Atrial natriuretic peptide receptor 1 (Homo sapiens) (P16066 whole entry, looked up): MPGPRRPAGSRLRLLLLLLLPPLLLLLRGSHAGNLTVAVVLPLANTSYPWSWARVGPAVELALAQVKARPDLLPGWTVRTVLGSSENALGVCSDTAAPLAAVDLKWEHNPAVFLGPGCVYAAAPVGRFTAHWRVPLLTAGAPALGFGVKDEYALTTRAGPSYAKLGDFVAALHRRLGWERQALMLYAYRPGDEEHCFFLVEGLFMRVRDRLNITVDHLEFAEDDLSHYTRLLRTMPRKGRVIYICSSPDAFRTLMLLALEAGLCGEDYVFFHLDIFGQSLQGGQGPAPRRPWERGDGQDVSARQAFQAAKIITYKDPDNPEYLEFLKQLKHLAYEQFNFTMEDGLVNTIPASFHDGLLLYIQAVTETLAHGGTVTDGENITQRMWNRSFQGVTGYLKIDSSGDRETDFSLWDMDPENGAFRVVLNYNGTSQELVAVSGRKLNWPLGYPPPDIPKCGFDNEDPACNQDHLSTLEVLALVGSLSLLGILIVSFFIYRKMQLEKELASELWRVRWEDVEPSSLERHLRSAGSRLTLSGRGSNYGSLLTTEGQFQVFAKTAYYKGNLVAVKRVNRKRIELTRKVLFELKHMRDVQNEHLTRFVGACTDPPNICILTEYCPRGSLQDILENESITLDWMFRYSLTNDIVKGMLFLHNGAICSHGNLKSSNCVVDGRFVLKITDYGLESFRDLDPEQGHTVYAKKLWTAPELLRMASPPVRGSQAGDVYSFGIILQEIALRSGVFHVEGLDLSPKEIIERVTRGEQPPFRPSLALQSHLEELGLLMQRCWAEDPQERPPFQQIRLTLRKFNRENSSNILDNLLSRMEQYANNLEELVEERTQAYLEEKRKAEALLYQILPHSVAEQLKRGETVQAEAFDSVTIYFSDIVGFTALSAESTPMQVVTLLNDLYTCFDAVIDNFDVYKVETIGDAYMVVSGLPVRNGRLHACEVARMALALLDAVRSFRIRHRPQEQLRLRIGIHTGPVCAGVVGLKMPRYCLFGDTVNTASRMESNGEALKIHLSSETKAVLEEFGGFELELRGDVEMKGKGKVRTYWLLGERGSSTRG
Method in brief: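 Readout is cGMP-driven firefly luciferase luminescence in HEK293 cells carrying hNpr1 and a PDE5-domain GloSensor, read before and 20 min after 0.1 nM hNppA stimulation. Cells had 2% substrate reagent for 2 h and test compound for 30 min.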

[7] = target: Atrial natriuretic peptide receptor 2 (Homo sapiens) (UniProt P20594); test: Natriuretic polypeptide receptor (hNpr2) antagonism - Pilot subtype selectivity assay (AID 1347050; calls by dose curve; note: potency is the fitted concentration of half-maximal effect)
Sequence of Atrial natriuretic peptide receptor 2 (Homo sapiens) (P20594 whole entry, looked up): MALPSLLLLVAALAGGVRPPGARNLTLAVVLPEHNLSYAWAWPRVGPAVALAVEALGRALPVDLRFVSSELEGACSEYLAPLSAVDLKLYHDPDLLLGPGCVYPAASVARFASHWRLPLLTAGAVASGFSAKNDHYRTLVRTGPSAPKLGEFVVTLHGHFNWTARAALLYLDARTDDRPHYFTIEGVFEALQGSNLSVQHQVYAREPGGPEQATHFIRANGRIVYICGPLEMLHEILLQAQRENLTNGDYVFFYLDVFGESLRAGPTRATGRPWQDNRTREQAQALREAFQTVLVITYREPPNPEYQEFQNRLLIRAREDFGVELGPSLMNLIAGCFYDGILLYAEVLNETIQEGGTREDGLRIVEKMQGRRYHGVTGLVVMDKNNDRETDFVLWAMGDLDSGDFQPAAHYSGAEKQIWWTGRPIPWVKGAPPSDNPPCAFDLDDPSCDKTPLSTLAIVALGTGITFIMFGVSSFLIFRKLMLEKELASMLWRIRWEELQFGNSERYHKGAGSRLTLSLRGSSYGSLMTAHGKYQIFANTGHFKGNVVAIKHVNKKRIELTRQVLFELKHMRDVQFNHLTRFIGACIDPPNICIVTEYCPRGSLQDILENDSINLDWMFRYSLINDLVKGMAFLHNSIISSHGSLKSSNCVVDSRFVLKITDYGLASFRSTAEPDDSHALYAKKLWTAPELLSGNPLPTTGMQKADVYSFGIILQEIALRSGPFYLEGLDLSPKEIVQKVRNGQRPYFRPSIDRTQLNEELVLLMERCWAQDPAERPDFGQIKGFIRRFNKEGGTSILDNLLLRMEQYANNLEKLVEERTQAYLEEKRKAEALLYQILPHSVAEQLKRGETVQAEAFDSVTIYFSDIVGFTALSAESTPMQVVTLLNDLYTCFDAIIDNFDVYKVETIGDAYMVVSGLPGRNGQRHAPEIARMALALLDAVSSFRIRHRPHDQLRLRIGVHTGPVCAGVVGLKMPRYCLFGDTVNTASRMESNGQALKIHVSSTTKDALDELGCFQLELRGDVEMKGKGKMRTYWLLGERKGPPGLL
Method in brief: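 Pilot selectivity screen against hNpr2: HEK293 cGMP-sensor cells are treated with LOPAC1280 compounds, then with hNppC peptide at 1 nM final. The cGMP-driven luminescence change over 20 min at room temperature is the read-out.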

[8] = target: T2, Tyrosine-protein phosphatase non-receptor type substrate 1 (Homo sapiens) + Leukocyte surface antigen CD47 (Homo sapiens) (UniProt P78324+Q08722); test: CD47-SIRPalpha protein protein interaction - LANCE assay qHTS validation (AID 1347057; active = well fitted curve in the direction sought with a large enough effect in the signal ratio, with a control signal flat, not every such curve was filed as active; the % refers to the signal ratio; note: 0% is about no effect)
T2 sequence (P78324 whole entry, looked up): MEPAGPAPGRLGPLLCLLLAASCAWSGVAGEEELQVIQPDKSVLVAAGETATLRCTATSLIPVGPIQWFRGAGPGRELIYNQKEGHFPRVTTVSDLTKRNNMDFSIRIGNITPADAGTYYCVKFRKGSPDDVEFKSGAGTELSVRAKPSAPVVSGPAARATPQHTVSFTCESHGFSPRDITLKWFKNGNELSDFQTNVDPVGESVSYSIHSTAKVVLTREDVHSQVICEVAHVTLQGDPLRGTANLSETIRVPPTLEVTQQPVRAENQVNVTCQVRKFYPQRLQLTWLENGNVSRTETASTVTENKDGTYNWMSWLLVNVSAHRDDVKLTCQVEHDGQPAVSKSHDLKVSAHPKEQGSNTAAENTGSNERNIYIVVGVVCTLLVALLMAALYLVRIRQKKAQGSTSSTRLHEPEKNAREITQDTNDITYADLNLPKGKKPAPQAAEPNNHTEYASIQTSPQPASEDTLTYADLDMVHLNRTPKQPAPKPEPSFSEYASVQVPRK
T2 sequence (Q08722 whole entry, looked up): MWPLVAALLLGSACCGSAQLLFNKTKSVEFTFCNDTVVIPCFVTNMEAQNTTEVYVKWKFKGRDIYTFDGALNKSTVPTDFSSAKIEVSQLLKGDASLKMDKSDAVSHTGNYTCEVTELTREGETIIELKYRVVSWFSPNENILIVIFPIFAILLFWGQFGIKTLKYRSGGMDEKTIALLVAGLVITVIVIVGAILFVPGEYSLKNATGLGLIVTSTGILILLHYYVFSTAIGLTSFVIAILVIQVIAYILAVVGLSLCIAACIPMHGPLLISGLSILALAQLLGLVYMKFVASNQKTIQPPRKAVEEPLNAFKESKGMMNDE
Method in brief: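 First, His-tagged CD47 and Eu-labelled anti-His antibody met the compound for 30 min; next, site-specifically biotinylated SIRPalpha was added for 30 min; finally streptavidin-APC was added before reading the TR-FRET ratio.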

[9] = target: T2, Tyrosine-protein phosphatase non-receptor type substrate 1 (Homo sapiens) + Leukocyte surface antigen CD47 (Homo sapiens); test: CD47-SIRPalpha protein protein interaction - HTRF assay qHTS validation (AID 1347058; active = well fitted curve in the direction sought with a large enough effect in the signal ratio, not every such curve was filed as active; the % refers to the signal ratio;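 note: recombinant soluble extracellular CD47 with His tag and biotinylated SIRPalpha domains; 0% is about no effect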)
Method in brief: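 TR-FRET read (Ch1/Ch2 ratio) of soluble extracellular CD47 and Avi-biotinylated SIRPalpha domains in PBS pH 7.4 with 0.05% IGEPAL; 7-point compound titration. Sequential 30 min room-temperature steps; non-biotinylated SIRPalpha as control inhibitor.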

[10] = target: T2, Tyrosine-protein phosphatase non-receptor type substrate 1 (Homo sapiens) + Leukocyte surface antigen CD47 (Homo sapiens); test: CD47-SIRPalpha protein protein interaction - Alpha assay qHTS validation (AID 1347059);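 note: bead proximity luminescence from CD47 binding SIRPalpha after compound preincubation with SIRPalpha; % is set by controls: 0 for no effect and ±100 for the full control effect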
Method in brief: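 Binding is measured by AlphaScreen proximity: Ni-NTA acceptor beads capture His-CD47, streptavidin donor beads capture biotin-SIRPalpha. Each of three additions (SIRPalpha with compound, CD47, beads) incubates 30 min at room temperature protected from light.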

[11] = target: Parathyroid hormone/parathyroid hormone-related peptide receptor (Homo sapiens) (UniProt Q03431); test: qHTS for PTHR1 Agonists: Optimization Screen against the NCGC LOPAC library (AID 1347079);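 note: GloSensor cAMP luminescence in HEK-293 GP2 cells expressing human PTHR1 with IBMX; 0% is about no effect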
Sequence of Parathyroid hormone/parathyroid hormone-related peptide receptor (Homo sapiens) (Q03431 whole entry, looked up): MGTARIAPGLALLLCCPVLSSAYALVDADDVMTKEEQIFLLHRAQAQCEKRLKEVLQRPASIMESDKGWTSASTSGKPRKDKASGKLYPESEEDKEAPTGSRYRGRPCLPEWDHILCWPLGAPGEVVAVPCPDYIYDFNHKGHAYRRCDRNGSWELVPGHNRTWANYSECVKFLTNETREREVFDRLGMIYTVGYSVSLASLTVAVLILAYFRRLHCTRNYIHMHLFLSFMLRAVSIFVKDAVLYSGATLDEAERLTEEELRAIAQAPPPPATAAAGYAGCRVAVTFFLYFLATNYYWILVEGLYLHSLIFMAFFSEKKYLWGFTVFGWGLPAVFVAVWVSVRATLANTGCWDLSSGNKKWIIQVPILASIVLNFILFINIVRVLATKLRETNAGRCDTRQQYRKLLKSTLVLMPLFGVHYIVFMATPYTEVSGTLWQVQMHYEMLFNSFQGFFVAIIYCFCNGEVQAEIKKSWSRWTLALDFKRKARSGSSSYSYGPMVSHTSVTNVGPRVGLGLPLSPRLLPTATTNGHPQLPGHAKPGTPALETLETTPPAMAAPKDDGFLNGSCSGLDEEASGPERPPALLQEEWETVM
Method in brief: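 Agonist readout: GloSensor cAMP luminescence, read after 15 min at room temperature. HEK-293-derived GP2 line carries PTHR1; compounds tested as a titration for 1 hr at 37C in presence of IBMX. M-PTH (1-15) served as control.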

[12] = qHTS of pediatric cancer cell lines to identify multiple opportunities for drug repurposing: Primary screen for SJ-GBM2 cells (AID 1347091); settings: SJ-GBM2 viability, CellTiter-Glo luminescence, 48 h; note: potency is the fitted concentration of half-maximal effect
Method in brief: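 Cell viability, CellTiter-Glo luminescence; 500-1,000 cells/well, 8- or 11-point titration, 48 h compound exposure at 37 degrees C, 5% CO2. Controls: DMSO neutral, bortezomib 2.3 µM final as positive.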

[13] = qHTS of pediatric cancer cell lines to identify multiple opportunities for drug repurposing: Primary screen for Saos-2 cells (AID 1347097); settings: Saos-2 viability, CellTiter-Glo ATP luminescence, 48 h; note: potency is the fitted concentration of half-maximal effect; nearly all actives have a fitted effect of over 40% in size
Method in brief: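 Phenotypic viability qHTS, 48 h compound exposure, CellTiter-Glo luminescence read-out; multi-concentration dosing so that potency and efficacy derive directly from the primary screen's curves.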

[14] = qHTS profiling of the MIPE4 collection as inhibitors of Plasmodium falciparum (3D7) proliferation (AID 743344; call rule not given here;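 note: scaled between DMSO vehicle wells and 0.29 µM artemisinin as full inhibition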); settings: P. falciparum 3D7 in erythrocytes, SYBR Green DNA fluorescence, 72 h; at 28.5 µM (top of the series)
Method in brief: (§1)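 Erythrocytes infected with P. falciparum (0.3% parasitemia, 2.5% hematocrit) incubated with compounds 72 h at 37 C, 5% CO2. Lysis with saponin/Triton buffer containing SYBR Green I, overnight at room temperature in the dark; DNA fluorescence (485/535 nm) normalised to 0.29 uM artemisinin and DMSO.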

[15] = qHTS profiling of the MIPE4 collection as inhibitors of Plasmodium falciparum (DD2) proliferation (AID 743345; call rule not given here); settings: P. falciparum Dd2 in erythrocytes, SYBR Green DNA, 72 h; at 28.5 µM (top of the series)
Method in brief: as §1

[16] = qHTS profiling of the MIPE4 collection as inhibitors of Plasmodium falciparum (DD2) proliferation (Rep 2) (AID 743346; call rule not given here); settings: P. falciparum Dd2 in erythrocytes, SYBR Green DNA, 72 h; at 28.5 µM (top of the series)
Method in brief: as §1

[17] = qHTS profiling of the MIPE4 collection as inhibitors of Plasmodium falciparum (HB3) proliferation (AID 743347; call rule not given here;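 note: plate controls were DMSO vehicle wells for no effect and artemisinin wells for full effect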); settings: P. falciparum HB3 in erythrocytes, SYBR Green DNA, 72 h; at 28.5 µM (top of the series)
Method in brief: as §1

[18] = qHTS assay for cell viability of HEK293 cells (AID 743288); settings: ATP luminescence (CellTiter-Glo), 18 h, stronger effect = lower value; note: % is set by controls: 0 for no effect and ±100 for the full control effect; nearly all actives have a fitted effect of over 50% in size
Method in brief: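 Parental HEK293 cells were seeded at 2,000 cells/well, rested at least 5 h at 37 C, then exposed to compounds in DMSO for 18 h at 37 C. Viability was read as ATP-dependent luciferase luminescence after 30 min at room temperature.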

[19] = qHTS assay for cell viability of the p53RE-bla HCT-116 cell line (AID 743292); note: % is set by controls: 0 for no effect and ±100 for the full control effect; nearly all actives have a fitted effect of over 55% in size
Method in brief: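 Compound-exposed HCT-116 (p53RE-bla) cells, 4,000 per well, were kept 16 h at 37 C following a 5 h preincubation. Cell number was estimated from total ATP by CellTiter-Glo luminescence read after 30 min at room temperature.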

CC(CC(c1ccccc1)c1ccccc1)NC(C)(C)C (stereo unspecified)
max response [1]: -8.24% (inactive)

CCN(CC)CCOC(=O)c1ccc(N)cc1Cl
max response [1]: -6.93% (inactive) | Potency [2]: inactive

Nc1c(CC(=O)O)cccc1C(=O)c1ccccc1
max response [1]: -9.51% (inactive) and 6.92% (inactive) | Potency [2]: inactive

CC1=C(C(=O)OCCN(Cc2ccccc2)c2ccccc2)C(c2cccc([N+](=O)[O-])c2)C(P2(=O)OCC(C)(C)CO2)=C(C)N1 (stereo unspecified)
max response [1]: 12.9% (inactive)

Cc1[nH]cnc1C[C@H]1CCc2c(C)c3ccccc3n2C1=O
max response [1]: 6.9% (inactive)

O=[N+]([O-])c1ccc(Oc2ccc(N=C=S)cc2)cc1
max response [1]: 16.5% (inactive)

O=C(CO)[C@@H](O)[C@H](O)[C@H](O)CO
max response [1]: 0.975% (inactive)

O=S(=O)(O)Oc1ccc(C(c2ccc(OS(=O)(=O)O)cc2)c2ccccn2)cc1
max response [1]: 4.73% (inactive) | Potency [2]: inactive

CN[C@H]1CC[C@@H](c2ccc(Cl)c(Cl)c2)c2ccccc21
outcome [3]: inactive | outcome [4]: inactive | outcome [5]: inactive | outcome [6]: inactive | Potency [7]: 14.7 µM (active) | outcome [8]: inactive | outcome [9]: inactive | outcome [10]: inactive | outcome [11]: inactive | Potency [12]: 23.7 µM (active) | Potency [13]: 23.7 µM (active)

CC(=O)NC[C@H]1CN(c2ccc(N3CCSCC3)c(F)c2)C(=O)O1
parasite growth, % of DMSO control [14]: 91.5% | parasite growth remaining, % of DMSO control (lower = more inhibition) [15]: 103% | parasite growth, % of control (lower = inhibition) [16]: 186% | growth, % of control [17]: 110%

CC#CCC(C)[C@H](O)/C=C/[C@@H]1[C@H]2C/C(=C/CCCC(=O)O)C[C@H]2C[C@H]1O (stereo partly specified)
max response [1]: 11.1% (inactive) | Potency [2]: inactive

C[C@H](CSC(=O)c1ccccc1)C(=O)N1C[C@@H](Sc2ccccc2)C[C@H]1C(=O)O
max response [1]: 13.2% (inactive) | Potency [2]: inactive

O=C(O)CC(O)(CC(=O)O)C(=O)O
max response [1]: -12% (inactive) | max response [18]: -6.07% (inactive) and -4.96% (inactive) and -7.26% (inactive) | outcome [19]: inactive | Potency [2]: inactive

CS(=O)(=O)NC(=O)CCC/C=C\C[C@H]1C(=O)C[C@@H](O)[C@@H]1/C=C/[C@H](O)COc1ccccc1
max response [1]: -11.4% (inactive) | Potency [2]: inactive
